# Screens (PubChem)
# Shown are actives, neighbours in structure and some others; about 11% of the full set was active somewhere.
# NIH3T3 tox – cytotoxic compounds in NIH 3T3 cells. NIH 3T3 viability, CellTiter-Glo ATP luminescence, 48-72 h. Potency, µM (highest dose often 96.7 µM), inactives show top-dose activity change, negative = cytotoxicity, hits mostly inhibitors. 94,000 compounds, 4.3% hits. AID 1345082; also: nearly all actives have a fitted effect of over 55% in size
#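 Cells were seeded at 400 per well, treated with pin-transferred compound, and kept 48 or 72 hr at 37 °C before CellTiter-Glo addition and luminescence imaging of cellular ATP.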
# HEK cytotox – HEK 293 cell cytotoxicity | HEK 293 viability, ATP luminescence (CellTiter-Glo), 48-72 h | Potency, µM (doses to about 115 µM), inactives show top-dose activity change, negative = cytotoxicity, usual class: inhibitors | 94,000 compounds, 6.6% hits; also: nearly all actives have a fitted effect of over 60% in size
#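 Luminescence from cellular ATP, measured with CellTiter-Glo, indicates HEK 293 viability. Cells plated at 250 cells/well are treated with compound for 48 or 72 hr at 37 degree Celsius before reagent addition.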
# Luciferase inh – Photinus pyralis luciferase inhibition; purified P. pyralis luciferase, luminescence, biochemical; P08659; 76,000 compounds, 2.5% hits; Potency, µM (titrated, usually from 115 µM), hits mostly inhibitors; also: nearly all actives have a fitted effect of over 65% in size
#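 Purified P. pyralis luciferase (10nM final) in 50mM Tris acetate pH 7.5, 10mM Mg acetate, 0.01% Tween-20, 0.05% BSA with 10uM D-luciferin and 10uM ATP. Compounds titrated qHTS. Luminescence imaged on CCD.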
# hNpr1 antagonist – blocks ANP-stimulated signaling of human Npr1 receptor; HEK293 hNpr1 GloSensor cGMP, ANP-stimulated luminescence; P16066; Potency, µM (titrated, usually from 46.3 µM), without a hit: at the highest dose activity change, negative = inhibition, actives largely listed as inhibitors; AID 1347048; 76,000 compounds, 1.6% hits; calls by dose curve; also: nearly all actives have a fitted effect of over 60% in size
# Target sequence (P16066 whole entry, looked up): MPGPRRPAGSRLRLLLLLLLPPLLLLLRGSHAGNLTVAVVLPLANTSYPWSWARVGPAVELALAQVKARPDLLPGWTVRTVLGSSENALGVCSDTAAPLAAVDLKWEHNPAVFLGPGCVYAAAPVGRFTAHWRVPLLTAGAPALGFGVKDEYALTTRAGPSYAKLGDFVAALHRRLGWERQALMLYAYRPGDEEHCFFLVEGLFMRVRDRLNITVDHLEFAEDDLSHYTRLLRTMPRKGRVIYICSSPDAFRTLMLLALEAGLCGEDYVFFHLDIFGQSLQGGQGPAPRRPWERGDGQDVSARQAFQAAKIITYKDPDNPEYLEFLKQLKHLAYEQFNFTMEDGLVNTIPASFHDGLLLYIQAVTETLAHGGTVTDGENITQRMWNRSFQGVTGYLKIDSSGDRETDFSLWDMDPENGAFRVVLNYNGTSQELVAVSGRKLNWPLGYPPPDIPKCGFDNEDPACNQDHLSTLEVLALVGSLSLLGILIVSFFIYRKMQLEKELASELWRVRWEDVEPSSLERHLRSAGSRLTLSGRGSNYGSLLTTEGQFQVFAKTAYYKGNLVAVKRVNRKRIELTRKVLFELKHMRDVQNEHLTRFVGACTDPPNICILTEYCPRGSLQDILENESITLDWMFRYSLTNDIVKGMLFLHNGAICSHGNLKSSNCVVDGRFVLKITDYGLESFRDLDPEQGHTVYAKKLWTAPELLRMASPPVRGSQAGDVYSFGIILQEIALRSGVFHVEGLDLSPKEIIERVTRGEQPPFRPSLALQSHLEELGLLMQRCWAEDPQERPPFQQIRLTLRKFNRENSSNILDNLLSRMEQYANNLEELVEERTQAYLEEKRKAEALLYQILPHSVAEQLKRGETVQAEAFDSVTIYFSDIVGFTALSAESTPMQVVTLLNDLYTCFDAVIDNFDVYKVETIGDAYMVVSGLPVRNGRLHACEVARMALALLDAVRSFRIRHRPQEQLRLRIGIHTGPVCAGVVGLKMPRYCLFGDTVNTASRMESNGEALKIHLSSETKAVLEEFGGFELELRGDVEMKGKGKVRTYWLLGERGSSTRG
#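 HEK293 cells stably expressing human Npr1 and cGMP GloSensor pGS-40F, loaded 2 h with 2% GloSensor reagent, given compound 30 min at room temperature. Luminescence read before and 20 min after 0.1 nM hNppA.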
# Active calls of the source: *; i = inactive; ? = inconclusive; . = not tested or not shown; [ ] = remark or other dose. Unless noted, calls follow the shape of the dose curve; as a rule, active = well fitted curve in the direction sought with a large enough effect; inconclusive = small, poorly fitted or top-dose-only effect, or another doubt; inactive = no such curve, though single readings can be large; an effect the other way counts as inactive or inconclusive. % is scaled to controls: 0 for no effect and ±100 for the full control effect; potency is read from the fitted curve at half-maximal effect.
SMILES,NIH3T3 tox,HEK cytotox,Luciferase inh,hNpr1 antagonist
CCc1nn(-c2ccccc2)c(Oc2ccc(C)cc2)c1CCC(=O)N1CCSCC1,?,40µM*,i,-4%
NCC1(N2CCOCC2)CCCCC1,i,i,.,.
COc1ccc(Nc2ccnc(N3CCC(N[S+](=O)([O-])c4cccc(C(F)(F)F)c4)CC3)n2)cc1,18µM*,22µM*,.,.
COc1ccc(Nc2cc3c(cn2)CN(CCc2ccccc2)CCN3)cn1,50µM*,63µM*,i,-7%[70.6 µM]
CCC(CC)C(=O)NC[C@@H]1C=C(C)[C@H](Cc2nc3c(C)cccc3[nH]2)C[C@H]1C(C)C,?,45µM*,i,-14%[70.6 µM]
CN1CC(=O)N(C2CCCNC2)Cc2c1ncnc2N1CCOCC1 (stereo not given),-23%,-21%,.,.
Cc1noc(C)c1-c1cc2cc(C(C)C)oc2c(NCCN2CCOCC2)n1,?,?,i,3%[70.6 µM]
CCCOc1ccc(CN2CCn3nnc(CCC(=O)N4CCCC4)c3C2)cc1,-31%,?,.,.
CN(C)CC1(O)CCC2(CCN(S(=O)(=O)c3ccc(F)cc3)CC2)CC1,-32%,-18%,i,2%
Cc1ccc(OCC(=O)N2CCOc3ccc(CN4CCOCC4)cc3C2)cc1,-30%,-28%,.,.
COCCn1ccc2c(C3=CCOCC3)nc(-c3cccc4cn[nH]c34)cc21,?,79µM*,i,-16%[70.6 µM]
CCc1ccc(C(=O)N2CCC(Oc3nccnc3N(C)C)C2)cc1 (stereo not given),-4%,?,?,-18%
CCOc1ccccc1CN1CCC2(CCN(C(=O)OC)CC2)Oc2ccccc21,?,?,i,0%
O=C(c1ccc(CN2C(=O)NC3(CCS(=O)(=O)CC3)C2=O)cc1)N1CCCC1,1%,14%,i,5%
CN1c2cc(C(=O)Nc3ccc(F)cc3)ccc2C(=O)N2CCCCCC21 (stereo not given),?,?,25µM*,-14%
Cc1noc(C2CC3(CCN(C(=O)CC4CCCCC4)CC3)CN2C)n1 (stereo not given),-26%,?,.,.
O=C(Nc1cc(F)cc(F)c1)C1CCN(C(=O)c2ncn3c2COC(c2ccc(F)cc2)C3)CC1 (stereo not given),?,?,35µM*,?
Cc1nc(CN2C(=O)OC3(CCN(C(=O)c4cccnc4)CC3)C2(C)c2ccccc2)cs1 (stereo not given),45µM*,i,i,-2%
O=C(NCCCc1ccccc1)c1n[nH]c2c1CN(C(=O)c1c(F)cccc1F)CC2,?,18µM*,i,0%
Cn1ccc2c(C(=O)NCCc3ccccn3)nc(-c3cccc(N4CCOCC4)c3)cc21,?,?,i,1%
O=C(NC1CCCC1)N1CC(Oc2cccc(-c3nc(-c4ccccc4)no3)c2)C1,?,?,i,1%
Cn1ncc2c(C(=O)N3CCCC3)cc(-c3ccccc3)nc21,-28%[138 µM],?,.,.
Cc1ccsc1C(=O)N1CCC(n2cc(-c3nc(-c4ccccc4)no3)nn2)CC1,-28%,40µM*,i,?
COc1cc(OC)c(-c2nc3ccc(-c4ccc(OC)c(OC)c4OC)cc3o2)cc1OC,32µM*,?,i,-21%
O=C(c1cccs1)N1CCc2[nH]nc(-c3cccc(F)c3)c2C1,?,28µM*,i,-13%
Cc1nc(-c2ccccc2)n(CC(=O)Nc2cccc(C#N)c2)c(=O)c1CCO,?,40µM*,i,-21%
c1ccc(-c2noc(-c3cncnc3Nc3ccc4c(c3)OCO4)n2)cc1,-15%,-14%,i,1%
CN(C)c1ccc(NC(=O)c2cc(-c3ccc(C(F)(F)F)cc3)nc3c2cnn3C)cc1,-31%,-3%,.,.
Cc1ccc(CNC(=O)N2CCC(OCc3noc(C4CCCO4)n3)CC2)cc1 (stereo not given),-25%,-6%,.,.
COc1ccc(CCNC(=O)C2CCc3nnc(-c4cccc(C(F)(F)F)c4)n32)cc1 (stereo not given),-26%,-13%,.,.
